D2 PAM-1 – positive allosteric modulators of human D2 dopamine receptor; P14416; DiscoveRx D2 beta-arrestin cells, luminescence, 90 min; 100% = 57 uM dopamine signal; potentiation, % (no concentration beside the values); actives 0.23% (n = 360,000); AID 624464; in the data active = potentiation above about 50%; inconclusive = mostly about 30% to 49%
Target sequence (P14416 whole entry, looked up): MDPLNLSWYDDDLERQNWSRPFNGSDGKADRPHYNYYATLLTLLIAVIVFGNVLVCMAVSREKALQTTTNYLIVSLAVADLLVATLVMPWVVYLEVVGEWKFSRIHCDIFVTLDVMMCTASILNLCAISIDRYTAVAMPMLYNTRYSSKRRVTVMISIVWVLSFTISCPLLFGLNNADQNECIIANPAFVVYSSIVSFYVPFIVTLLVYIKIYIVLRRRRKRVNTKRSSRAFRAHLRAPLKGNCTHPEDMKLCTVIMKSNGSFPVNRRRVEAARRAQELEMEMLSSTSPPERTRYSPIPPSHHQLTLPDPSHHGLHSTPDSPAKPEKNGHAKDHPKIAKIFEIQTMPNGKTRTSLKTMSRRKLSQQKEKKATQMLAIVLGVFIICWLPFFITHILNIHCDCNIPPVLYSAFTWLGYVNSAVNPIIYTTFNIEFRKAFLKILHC
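D2 cells co-treated with compound plus 50 nM dopamine (EC20) for 90 min at 37 deg C to detect potentiation. Beta-arrestin recruitment was read as enzyme-fragment luminescence after 1 h at ambient temperature. Full response was set by 57 uM dopamine.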
D2 ag-1 – activates the human D2 dopamine receptor | AID 624465 | actives 0.084% (n = 360,000) | DiscoveRx PathHunter D2 beta-arrestin, luminescence, 90 min; 100% = 57 uM dopamine signal | activation, % (no concentration beside the values) | P14416; in the data active = activation above about 40%; inconclusive = between about 15% and that limit
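DiscoveRx PathHunter D2 beta-arrestin cells (2,100/well) attached overnight, then compound-stimulated 90 min at 37 C in HBSS/10 mM HEPES/0.1% Tween-20 buffer; beta-galactosidase complementation read by luminescence after 1 h at ambient temperature. Dopamine 57 uM final (EC100) as control.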
D2 antag – antagonizes the human D2 dopamine receptor; HEK293 TREx D2 cells, calcium flux, dopamine EC80; inhibition, % at 10 µM; actives 2% (n = 340,000); AID 485344; in the data active = inhibition above about 30%; inactive = below that, where a call was filed
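Calcium mobilization kinetics were recorded at 1 s intervals in tetracycline-induced HEK293 T-REx D2 cells, first for 180 s after compound addition and then 180 s after EC80 dopamine.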
D2 ag-2 – agonists of human D2 dopamine receptor. P14416. HEK293 T-REx D2 cells, calcium flux agonist mode. activation, % at 2 µM. actives 0.53% (n = 340,000);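 active = activation over 3 SD above normal in the single-dose calcium agonist read, cut at about 30% in these data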
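Tetracycline-induced HEK293 T-REx cells with force-coupled D2 receptor, plated overnight at 30 C, loaded with no-wash calcium dye. After a 10 s baseline, compound was pin-added and calcium flux read kinetically for 180 s; calcium rises flagged agonists.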
D2 PAM-2 – D2 dopamine receptor (human) potentiation. P14416. HEK293 T-REx D2, calcium flux, EC20 dopamine potentiation. potentiation, % at 10 µM. actives 0.34% (n = 340,000). AID 485347;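 active = potentiation over 3 SD above the plate norm, cut at about 30% in these data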
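Tetracycline-induced HEK293 T-REx cells force-coupled to calcium signalling expressed D2; compounds were pin-added after a 10 s baseline, read kinetically 180 s, then an EC20 dopamine challenge followed with a further 180 s calcium read.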
Hits are given with their value; i = inactive; ? = inconclusive; nt = no result shown. Most compounds without a hit are left out; they make up all but 2.4% or so of the library.

SMILES | D2 PAM-1 | D2 ag-1 | D2 antag | D2 ag-2 | D2 PAM-2
CN(CC(=O)Nc1cccc(S(=O)(=O)N2CCCCC2)c1)Cc1ccc(F)cc1 | i | i | 32 | i | i
Cc1oc(-c2ccccc2)cc1C(=O)NC1CCN(Cc2ccccc2)CC1 | i | i | 69 | i | i
O=C(NCc1ccccc1F)c1ccc2ccccc2n1 | i | i | i | i | 34
CCC1CCCN1Cn1cnc2c([nH]c3ccc(OC)cc32)c1=O (centres undefined) | i | i | i | i | 35
C/C(=C\C(=O)c1ccccc1)Nc1ccc(O)cc1 | 55.6 | ? | i | i | i
CC(C)(C)CC(C)(C)c1ccc(O)c(CN2CCN(CCC#N)CC2)c1 | i | i | i | i | i
O=C(NC1CC2CCC(C1)N2Cc1ccco1)c1ccccc1 (centres undefined) | i | i | nt | nt | i
CN(C)C(CNC(=S)Nc1cccc(Cl)c1)c1ccccc1 (centres undefined) | i | i | 55 | i | nt
Cc1ccc(NC(=O)C2CCC(N3C(=O)C4CCCCC4C3=O)CC2)cc1 (centres undefined) | i | i | 43 | i | i
COc1cc(OC)c(NS(=O)(=O)c2cc(-c3cnc(C)o3)ccc2OC)cc1Cl | nt | nt | nt | i | i
CCOC(=O)CSc1nnc(COc2ccc3ccccc3c2)o1 | i | i | 34 | i | i
COc1ccc(NC(=O)c2ccc(OCC3CCCO3)cc2)cc1Cl (centres undefined) | i | i | 47 | i | i
O=c1cc(-c2ccc([N+](=O)[O-])cc2)nc2cc(-c3ccc(Cl)cc3)[nH]n12 | nt | nt | 35 | i | i
CCn1c(=O)cc(OCC(=O)N(C)c2ccc(OC)cc2)c2ccccc21 | nt | nt | nt | i | i
COCCCn1c(SCc2nnc(-c3ccccc3)o2)nc2sc3c(c2c1=O)CCC3 | i | i | i | i | 33
Cc1sc(N/N=C/c2cccs2)nc1-c1ccccc1 | 66 | ? | i | i | i
Cc1ccc(-c2nc(CCNC(=O)C(=O)Nc3ccc(C)c(Cl)c3)cs2)cc1 | nt | nt | nt | i | i
CC(C)=C1C2CCC1C1C(=O)N(NC(=O)COc3ccc(C(C)(C)C)cc3)C(=O)C21 (centres undefined) | i | i | 32 | i | i
S=C(NCCc1ccccc1)N1CCOCC1 | i | i | i | i | i
CSc1ccccc1NC(=O)Nc1cccc(Cl)c1 | i | i | 36.2 | i | i
C/C(N)=C(/C#N)C(=O)CSc1nnc(Nc2ccccc2)s1 | i | i | 48.6 | i | i
Fc1ccc(NC(=S)NCCc2ccc(Cl)cc2)cc1 | i | i | 32 | i | i
CCOc1ccc(OCC)c(Nc2nc3ccc(Cl)cc3n3cnnc23)c1 | nt | nt | nt | nt | i
CCC1ON(c2ccccc2)C2c3nc4ccccc4n3CC12 (centres undefined) | i | i | 36.2 | i | i
CC1=C(C(=O)NCc2cccc(Cl)c2)C2(CCCCCC2)OC1=O | nt | nt | nt | i | i
SMILES | D2 PAM-1 | D2 ag-1 | D2 antag | D2 ag-2 | D2 PAM-2
N/C(Cc1ccccc1)=N\OC(=O)c1cccc2ccccc12 | ? | i | i | 37.0 | i
Cc1cc([N+](=O)[O-])nn1CC(=O)NC(C)c1ccccc1 (centres undefined) | i | i | i | i | i
COc1ccc(-c2[nH]ncc2CN2CCC(O)(c3ccc(Cl)cc3)CC2)cc1 | i | i | i | i | i
Cc1ccc(NC(=O)C2CCC(CNS(=O)(=O)c3csc(C(N)=O)c3)CC2)cc1Cl (centres undefined) | nt | nt | nt | i | i
CCCC(=O)Nc1cc(C)c2c(=O)oc3ccccc3c2n1 | i | i | i | i | i
CC1(C)CC(NC(=O)c2cc([N+](=O)[O-])cc([N+](=O)[O-])c2)CC(C)(C)N1 | i | i | i | i | i
CC(=O)Nc1nonc1-c1nc2ccccc2n1C | i | i | i | i | i
CCN1CCN(C2CC(=O)NC2=O)CC1 (centres undefined) | nt | nt | i | i | i
Cc1ccc(C(=O)c2cn(CC(=O)Nc3ccc4c(c3)OCCO4)c3nc(C)ccc3c2=O)cc1 | nt | nt | nt | i | i
CN1C(=O)c2oc3ccccc3c(=O)c2C1c1ccccn1 (centres undefined) | i | i | i | i | 32.5
Cc1nc2cc(-c3ccccc3)nn2c(C)c1CCC(=O)N1CCN(c2ccccn2)CC1 | nt | nt | 36 | i | i
CCOC(=O)/C(=C\c1ccc(N2CCC(c3ccccc3)=N2)cc1)C(C)=O | i | i | nt | nt | nt
CSCCC(NS(=O)(=O)c1ccccc1F)C(=O)N1CCCCCC1 (centres undefined) | i | i | 43.6 | i | i
COc1cccc(-c2nc3ccccc3s2)c1O | i | i | i | i | i
CCN1CCN(c2nc(-c3ccccc3)c3ccccc3n2)CC1 | i | i | 59 | i | i
Cc1ccccc1NS(=O)(=O)c1ccc(C2CNC(=O)C2)cc1 (centres undefined) | i | i | 65.6 | i | nt
COc1ccc(Nc2ncc3c(n2)CCN(Cc2cccc(F)c2F)C3)c(OC)c1 | nt | nt | nt | i | i
COc1cc(C2NC(=O)NC(C)=C2C(=O)OCc2ccc(C)cc2)cc(OC)c1O (centres undefined) | i | i | i | i | i
O=C(c1ccc(S(=O)(=O)Nc2ccccc2F)cc1)N1CCCC1 | i | i | 50.6 | i | i
CC1CN(S(=O)(=O)c2ccc(F)cc2)C(C)N1C(=O)N1CCOCC1 (centres undefined) | i | i | 32.1 | i | i
CSc1ccccc1NC(=O)CSc1n[nH]c(C)c1[N+](=O)[O-] | i | i | 41 | i | i
CC(C)c1ccc(NC(=O)[C@H]2O[C@@H]3OC(C)(C)O[C@@H]3[C@H]3OC(C)(C)O[C@H]32)cc1 | nt | nt | nt | i | i
COc1cccc2sc3ccc(C#CC4(N)CCCCC4)cc3c(=O)c12 | i | i | 31.4 | i | i
CCOC(=O)C(NC(=O)c1ccccc1Cl)(Nc1ccc(C)c(C)c1)C(F)(F)F (centres undefined) | i | i | i | i | i
COc1cc(OC)c(C2=Nc3ccc(Br)cc3C(c3ccccc3)N2CC(=O)NN)cc1OC (centres undefined) | i | i | 78 | i | i
SMILES | D2 PAM-1 | D2 ag-1 | D2 antag | D2 ag-2 | D2 PAM-2
Cc1cc(C)cc(NC(=O)[C@H](NC(=O)[C@@H]2Cc3ccccc3CN2)c2ccccc2)c1 | i | i | 40 | i | i
COC(=O)c1ccc(CN2CCc3ccc(NC(=O)c4ccncc4)cc3C2)cc1 | i | i | 34.6 | i | i
CCCCNC(=O)c1ccc2c(c1)S(=O)(=O)c1ccccc1C2=O | i | i | i | i | i
CCCc1c(C(=O)OCC)nnc2c(-c3ccccc3)c(C)nn12 | nt | nt | nt | nt | i
CN1CCc2c(c3ccccc3n2C)C1 | i | i | 61 | i | i
COc1ccc(S(=O)(=O)N2CCOC23CCN(C(=O)c2ccccc2Br)CC3)cc1 | i | i | i | i | 70.8
